{"source": "the supplement of paper PMC8728848", "experiment_in_all_cases": "glycan array binding signal (z-score within array); higher = stronger binding", "conditions_in_all_cases": "glycan notation: IUPAC condensed, linker removed", "key": {"[1]": {"target": "Gal(b1-4)GlcNAc(b1-3)Gal(b1-4)GlcNAc(b1-3)Gal(b1-4)GlcNAc(b1-2)Man(a1-3)[Gal(b1-4)GlcNAc(b1-3)Gal(b1-4)GlcNAc(b1-3)Gal(b1-4)GlcNAc(b1-2)Man(a1-6)]Man(b1-4)GlcNAc(b1-4)[Fuc(a1-6)]GlcNAc", "summary_of_the_method": "(§1)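 Glycan array data were curated from 3228 arrays in the Consortium for Functional Glycomics database and kept only where the protein sequence was available. Glycan names were converted to IUPAC-condensed notation, and columns mapping to the same glycan were averaged. The binding signal is a within-array Z-score, averaged across arrays of the same protein sequence at different concentrations or buffers and across linkers. Negative Z-scores can be read as non-binding.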"}, "[2]": {"target": "Gal(b1-4)GlcNAc(b1-3)Gal(b1-4)GlcNAc(b1-3)Gal(b1-4)GlcNAc(b1-3)Gal(b1-4)GlcNAc(b1-3)Gal(b1-4)GlcNAc(b1-2)Man(a1-3)[Gal(b1-4)GlcNAc(b1-3)Gal(b1-4)GlcNAc(b1-3)Gal(b1-4)GlcNAc(b1-3)Gal(b1-4)GlcNAc(b1-3)Gal(b1-4)GlcNAc(b1-2)Man(a1-6)]Man(b1-4)GlcNAc(b1-4)GlcNAc", "summary_of_the_method": "as §1"}, "[3]": {"target": "Gal(b1-4)GlcNAc(b1-3)Gal(b1-4)GlcNAc(b1-6)[Gal(b1-3)]GalNAc", "summary_of_the_method": "as §1"}, "Gal6S(b1-4)Glc": {"target": "Gal6S(b1-4)Glc", "summary_of_the_method": "as §1"}, "Gal6S(b1-4)GlcNAc6S": {"target": "Gal6S(b1-4)GlcNAc6S", "summary_of_the_method": "as §1"}, "GalNAc(a1-3)GalNAc": {"target": "GalNAc(a1-3)GalNAc", "summary_of_the_method": "as §1"}, "[4]": {"target": "GalNAc(b1-4)GlcNAc(b1-3)GalNAc(b1-4)GlcNAc", "summary_of_the_method": "as §1"}, "GalNAc3S(b1-4)GlcNAc": {"target": "GalNAc3S(b1-4)GlcNAc", "summary_of_the_method": "as §1"}, "[5]": {"target": "GlcNAc(a1-4)Gal(b1-4)GlcNAc(b1-3)Gal(b1-4)GlcNAc", "summary_of_the_method": "as §1"}, "[6]": {"target": "GlcNAc(a1-4)Gal(b1-4)GlcNAc(b1-3)Gal(b1-4)[Fuc(a1-3)]GlcNAc(b1-3)Gal(b1-4)[Fuc(a1-3)]GlcNAc", "summary_of_the_method": "as §1"}, "[7]": {"target": "GlcNAc(b1-2)[GlcNAc(b1-4)]Man(a1-3)[GlcNAc(b1-4)][GlcNAc(b1-2)[GlcNAc(b1-6)]Man(a1-6)]Man(b1-4)GlcNAc(b1-4)[Fuc(a1-6)]GlcNAc", "summary_of_the_method": "as §1"}, "[8]": {"target": "GlcNAc(b1-3)Gal(b1-4)GlcNAc(b1-3)Gal(b1-4)GlcNAc(b1-3)Gal(b1-4)GlcNAc(b1-3)Gal(b1-4)GlcNAc(b1-2)Man(a1-3)[GlcNAc(b1-3)Gal(b1-4)GlcNAc(b1-3)Gal(b1-4)GlcNAc(b1-3)Gal(b1-4)GlcNAc(b1-3)Gal(b1-4)GlcNAc(b1-2)Man(a1-6)]Man(b1-4)GlcNAc(b1-4)[Fuc(a1-6)]GlcNAc", "summary_of_the_method": "as §1"}, "GlcNAc(b1-3)Man": {"target": "GlcNAc(b1-3)Man", "summary_of_the_method": "as §1"}, "Kdn(a2-3)Gal(b1-3)GlcNAc": {"target": "Kdn(a2-3)Gal(b1-3)GlcNAc", "summary_of_the_method": "as §1"}, "[9]": {"target": "Kdn(a2-3)Gal(b1-4)[Fuc(a1-3)]GlcNAc", "summary_of_the_method": "as §1"}, "Kdn(a2-6)Gal(b1-4)GlcNAc": {"target": "Kdn(a2-6)Gal(b1-4)GlcNAc", "summary_of_the_method": "as §1"}, "[10]": {"target": "Neu5Ac(a2-3)Gal(b1-3)GalNAc(b1-3)Gal(a1-4)Gal(b1-4)Glc", "summary_of_the_method": "as §1"}, "[11]": {"target": "Neu5Ac(a2-3)Gal(b1-3)GalNAc(b1-4)[Neu5Ac(a2-3)]Gal(b1-4)Glc", "summary_of_the_method": "as §1"}, "[12]": {"target": "Neu5Ac(a2-3)Gal(b1-3)[Fuc(a1-4)]GlcNAc(b1-3)Gal(b1-3)[Fuc(a1-4)]GlcNAc", "summary_of_the_method": "as §1"}, "[13]": {"target": "Neu5Ac(a2-3)Gal(b1-3)[Fuc(a1-4)]GlcNAc(b1-3)Gal(b1-4)[Fuc(a1-3)]GlcNAc", "summary_of_the_method": "as §1"}, "[14]": {"target": "Neu5Ac(a2-3)Gal(b1-4)GlcNAc(b1-3)Gal(b1-4)[Fuc(a1-3)]GlcNAc", "summary_of_the_method": "as §1"}, "[15]": {"target": "Neu5Ac(a2-3)[Neu5Ac(a2-6)]GalNAc", "summary_of_the_method": "as §1"}, "[16]": {"target": "Neu5Ac(a2-6)Gal(b1-4)GlcNAc(b1-2)Man(a1-3)[Neu5Ac(a2-6)Gal(b1-4)GlcNAc(b1-2)Man(a1-6)]Man(b1-4)GlcNAc(b1-4)[Fuc(a1-6)]GlcNAc", "summary_of_the_method": "as §1"}, "[17]": {"target": "Neu5Ac(a2-6)Gal(b1-4)GlcNAc(b1-2)Man(a1-6)[GlcNAc(b1-2)Man(a1-3)]Man(b1-4)GlcNAc(b1-4)GlcNAc", "summary_of_the_method": "as §1"}, "[18]": {"target": "Neu5Ac(a2-8)Neu5Ac(a2-3)Gal(b1-3)GalNAc(b1-4)[Neu5Ac(a2-8)Neu5Ac(a2-3)]Gal(b1-4)Glc", "summary_of_the_method": "as §1"}, "[19]": {"target": "Neu5Ac(a2-8)Neu5Gc(a2-3)Gal(b1-4)GlcNAc", "summary_of_the_method": "as §1"}}, "note": "Many of the other results were omitted from the sample, so the strongest signals are more common in it than they were."}
{"binder": "PX9937B-bvu-524-33-524 (Bacteroides vulgatus) (protein) GTAYWKNPDQFTAFNTGLHALLREKSYNFFLLGEPRADIYGDNPIGGEASQGMERLPFNTINKENVGISNYGDMYKIINQINQMIAKTTETTILTEATQNYYLGEAYGMRAYLYFHLLRSWGDVVLYLDYTEGQNLDLSNITKGVSPATEVMEQIKKDIQASENAFGSDYSFKLGRHFWSAAATQMLKGEAYLWSGRQMNGGNSDYTIAKNAFENVKKADVGLVTSSFKDIFSFENKKNKEMIFTIHNGKDEYEMWGGYYRMRLIPAQDKMVKIYCDENGNSFVGTPDAQLNGLTQLQVRREFYFKGFRNNDTRWTTSLKAVYKKDAQGVVSYFGPITYKFQGTMLEGGSTRSFLDDFPIYRYADCLLQLAMAKVLLGEDPTEEINAVRERAYGSKYFNEHKAEIAYPNDNDPEFYTDNKWMKPDNAGALEAILKERLREFMFEGKRWYDIRLLGWDYVHQYSSAEQSRLLWPIDAGTLTNNSALKQTPGYE", "values": [{"measurement": "glycan array binding signal (z-score)", "setting": "[1]", "result": 2.54}, {"measurement": "glycan array binding signal (z-score)", "setting": "[2]", "result": 8.61}, {"measurement": "glycan array binding signal (z-score)", "setting": "[3]", "result": 3.08}, {"measurement": "glycan array binding signal (z-score)", "setting": "Gal6S(b1-4)Glc", "result": -0.101}, {"measurement": "glycan array binding signal (z-score)", "setting": "Gal6S(b1-4)GlcNAc6S", "result": -0.297}, {"measurement": "glycan array binding signal (z-score)", "setting": "GalNAc(a1-3)GalNAc", "result": -0.035}, {"measurement": "glycan array binding signal (z-score)", "setting": "[4]", "result": -0.144}, {"measurement": "glycan array binding signal (z-score)", "setting": "GalNAc3S(b1-4)GlcNAc", "result": -0.324}, {"measurement": "glycan array binding signal (z-score)", "setting": "[5]", "result": -0.254}, {"measurement": "glycan array binding signal (z-score)", "setting": "[6]", "result": 0.453}, {"measurement": "glycan array binding signal (z-score)", "setting": "[7]", "result": -0.459}, {"measurement": "glycan array binding signal (z-score)", "setting": "[8]", "result": 5.78}, {"measurement": "glycan array binding signal (z-score)", "setting": "GlcNAc(b1-3)Man", "result": 0.006}, {"measurement": "glycan array binding signal (z-score)", "setting": "Kdn(a2-3)Gal(b1-3)GlcNAc", "result": -0.588}, {"measurement": "glycan array binding signal (z-score)", "setting": "[9]", "result": -0.28}, {"measurement": "glycan array binding signal (z-score)", "setting": "Kdn(a2-6)Gal(b1-4)GlcNAc", "result": -0.409}, {"measurement": "glycan array binding signal (z-score)", "setting": "[10]", "result": -0.124}, {"measurement": "glycan array binding signal (z-score)", "setting": "[11]", "result": 0.323}, {"measurement": "glycan array binding signal (z-score)", "setting": "[12]", "result": -0.529}, {"measurement": "glycan array binding signal (z-score)", "setting": "[13]", "result": -0.189}, {"measurement": "glycan array binding signal (z-score)", "setting": "[14]", "result": 0.162}, {"measurement": "glycan array binding signal (z-score)", "setting": "[15]", "result": -0.279}, {"measurement": "glycan array binding signal (z-score)", "setting": "[16]", "result": 0.782}, {"measurement": "glycan array binding signal (z-score)", "setting": "[17]", "result": 0.042}, {"measurement": "glycan array binding signal (z-score)", "setting": "[18]", "result": -0.231}, {"measurement": "glycan array binding signal (z-score)", "setting": "[19]", "result": 5.74}]}
